Screens from PubChem BioAssay.
An excerpt weighted towards active compounds, which were near 4.1% of everything screened.
MEKK2wt PB1 HTS – modulators of MEK5 binding to wildtype MEKK2, primary screen, biochemical, multiplex bead flow cytometry, Alexa488-MEK5. Mitogen-activated protein kinase kinase kinase 2 (Homo sapiens), Q9Y2U5. Alexa488-MEK5 binding to MEKK2 WT; actives lie on both sides. binding response (% of control), % at 10 µM. hit rate 1.1% among 290,000. AID 1531, 2009; in the data active = binding response below about 67% or above about 130%
MEKK3 PB1 HTS – modulators of MEKK3-MEK5 PB1 binding, primary screen, biochemical, wildtype MEKK3, multiplex bead flow cytometry, Alexa488-MEK5 | binding response (% of control), % at 10 µM | Mitogen-activated protein kinase kinase kinase 3 (Homo sapiens), Q99759 | bead-based flow cytometry, Alexa488-MEK5 binding to MEKK3; actives lie on both sides; 0 = blocked by unlabeled MEK5, 100 = vehicle | hit rate 1.4% among 290,000;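 active = binding response more than 3 SD above or below the average of its plate-row segment, actives on both sides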;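 also: Alexa488 bead fluorescence after subtracting the streptavidin-only scavenger bead signal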
CHT allo act – CHT positive allosteric modulators, primary screen, cell-based, membrane potential dye, choline EC20; High affinity choline transporter 1 (Homo sapiens), Q9GZV3; CHT-expressing cells; hits give high values; LV-AA mutant CHT in HEK293 cells; B-score at 10 µM; hit rate 0.49% among 310,000; AID 488977, 2010;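 active = initial fluorescence not abnormally high and integrated response B-score, plate-corrected, over 3 SD above library mean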
Target sequence (Q9GZV3 whole entry, looked up): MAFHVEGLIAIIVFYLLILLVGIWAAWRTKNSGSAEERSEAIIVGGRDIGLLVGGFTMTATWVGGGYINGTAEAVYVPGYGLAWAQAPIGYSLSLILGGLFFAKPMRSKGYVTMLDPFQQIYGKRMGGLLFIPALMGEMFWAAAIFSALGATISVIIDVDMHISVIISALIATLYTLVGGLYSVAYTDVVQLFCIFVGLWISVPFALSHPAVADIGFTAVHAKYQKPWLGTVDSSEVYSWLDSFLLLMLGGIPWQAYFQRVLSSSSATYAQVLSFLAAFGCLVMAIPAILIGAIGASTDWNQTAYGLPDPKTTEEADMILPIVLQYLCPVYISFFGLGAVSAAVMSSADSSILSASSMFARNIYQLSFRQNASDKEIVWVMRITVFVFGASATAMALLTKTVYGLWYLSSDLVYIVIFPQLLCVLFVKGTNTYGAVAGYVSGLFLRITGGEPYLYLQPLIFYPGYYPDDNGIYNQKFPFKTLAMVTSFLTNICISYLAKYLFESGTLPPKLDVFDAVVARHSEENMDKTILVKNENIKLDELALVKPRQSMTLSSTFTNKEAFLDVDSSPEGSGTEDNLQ
Mot1-301 SUMO – yeast Mot1-301 growth rescue at high temperature, primary screen, SUMOylation pathway inhibitor project, S. cerevisiae, ATP luminescence, 38.5C; S. cerevisiae Mot1-301 growth rescue; percent above DMSO median, 100 means doubled; growth rescue, % at 18.8 µM; hit rate 1% among 320,000;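 active = every valid replicate shows activation above 250% relative to neutral control wells; inactive = the rest, any valid replicate at or below 250%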;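 also: OY570 slx delta 5 strain wells were the positive control but not used for scaling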
MEKK2mut PB1 HTS – MEK5 binding signal on mutant MEKK2 PB1, primary screen, biochemical, multiplex bead flow cytometry, Alexa488-MEK5; Alexa488-MEK5 binding to MEKK2 mutant; hit rate 0.35% among 290,000; percent response, % at 10 µM; AID 1530, 2009; in the data active = percent response above about 24%, passing the limit was not always enough
CHT inh – inhibitors of human choline transporter CHT. High affinity choline transporter 1 (Homo sapiens), Q9GZV3. CHT-expressing cells, membrane potential dye, choline response; hits give low values. B-score at 10 µM. hit rate 0.86% among 310,000. AID 488975, 2010;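 active = B-score over 3 SD under the library average, and starting fluorescence ratio not unusually high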;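 also: choline stimulus applied at its EC90 after an EC20 pre-addition; B-score computed on integrated fluorescence ratio after choline addition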
CHT block conf – CHT inhibitors, confirmation, cell-based, membrane potential dye, duplicate; hit rate 70% among 2,400; CHT-expressing cells, choline membrane potential dye; LV-to-AA substituted CHT, HEK293 cells; CHT activity remaining % of control (hits give low values), % at 10 µM; shares compounds with CHT inh;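 active = choline transporter activity left, mean of duplicates at 10 µM, below buffer-only control mean minus 3 SD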;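 also: depolarization triggered by choline at its EC90 following an EC20 pre-addition; 0% = hemicholinium-3 full block and 100% = buffer-only control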
HEK293 CHT ctr – membrane potential effects in parental HEK293, counter-screen for CHT inhibitor project, cell-based, membrane potential dye; shares compounds with CHT inh; AID 493222, 2011; membrane potential ratio readout (active if shifted either direction beyond buffer ±3SD; no single direction) at 10 µM; choline response; active = decrease or increase beyond buffer ±3SD; hit rate 4% among 2,400;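 also: parental cells lack the transporter so any hit is non-specific; ratio is peak minus trough fluorescence over baseline after EC90 choline challenge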
Starred values were filed as active, the others as inactive.

For Cc1cc(/C=N/NC(=O)C(=O)NCc2ccccn2)c(C)n1-c1ccccc1 the results were MEKK2wt PB1 HTS 106, MEKK3 PB1 HTS 107, CHT allo act inactive, Mot1-301 SUMO 5, MEKK2mut PB1 HTS -1, CHT inh -7*, CHT block conf 34%* and HEK293 CHT ctr inactive.
`CS(=O)(=O)N1CCC(C(=O)NCCC2=CCCCC2)CC1` gave MEKK2wt PB1 HTS 106, MEKK3 PB1 HTS 102, CHT allo act inactive, Mot1-301 SUMO 5, MEKK2mut PB1 HTS 6 and CHT inh inactive.
Screening O=C(Nc1ccccc1O)c1ccccc1O returned MEKK2wt PB1 HTS 94, MEKK3 PB1 HTS 95, CHT allo act inactive, Mot1-301 SUMO 6, MEKK2mut PB1 HTS -5, CHT inh -8.9*, CHT block conf 40%* and HEK293 CHT ctr inactive.
For COc1ccc(-c2ccc(-c3noc(-c4ccccc4C)n3)c(OC)n2)cc1 the results were MEKK2wt PB1 HTS 97, MEKK3 PB1 HTS 97, CHT allo act inactive, Mot1-301 SUMO -24, MEKK2mut PB1 HTS -1 and CHT inh inactive.
Screening COc1ccc(NC(=O)CC2Nc3cccc4cccc(c34)NC2=O)cc1 (configuration not stated) returned MEKK2wt PB1 HTS 97, MEKK3 PB1 HTS 102, CHT allo act inactive, MEKK2mut PB1 HTS 0 and CHT inh inactive.
Cc1c(O)ccc(/C(Cc2ccc3ccccc3n2)=N\N)c1O was read as MEKK2wt PB1 HTS 92, MEKK3 PB1 HTS 105, CHT allo act inactive, Mot1-301 SUMO -19, MEKK2mut PB1 HTS 0, CHT inh -5.9*, CHT block conf 56%* and HEK293 CHT ctr inactive.
For CCOC(=O)c1cnc2c(C)cc(Cl)cc2c1N1CCN(C)CC1 the results were MEKK2wt PB1 HTS 103, MEKK3 PB1 HTS 101, CHT allo act inactive, Mot1-301 SUMO 7, MEKK2mut PB1 HTS 3, CHT inh -6.4*, CHT block conf 34%* and HEK293 CHT ctr inactive.
`CCOC(=O)C1=C(c2ccccc2)NC(=O)NC1c1ccc(O)c(OCC)c1` (configuration not stated) gave MEKK2wt PB1 HTS 94, MEKK3 PB1 HTS 95, CHT allo act inactive, Mot1-301 SUMO 10, MEKK2mut PB1 HTS -2 and CHT inh inactive.
CCC(C)[C@H](NC(=O)NCc1cccs1)C(=O)OC (some centres not stated) was read as MEKK2wt PB1 HTS 97, MEKK3 PB1 HTS 98, CHT allo act inactive, Mot1-301 SUMO -8, MEKK2mut PB1 HTS -1 and CHT inh inactive.
`CNCc1c(OCc2ccc(F)cc2)ccc2ccccc12` gave MEKK2wt PB1 HTS 125, MEKK3 PB1 HTS 109, CHT allo act inactive, Mot1-301 SUMO -7, MEKK2mut PB1 HTS 5, CHT inh -7.9*, CHT block conf 41%* and HEK293 CHT ctr -13*.
`CCC(=O)Nc1ccc(/C=C(\C(C)=O)C(=O)c2ccccc2)cc1` gave MEKK2wt PB1 HTS 90, MEKK3 PB1 HTS 89, CHT allo act inactive, Mot1-301 SUMO 0, MEKK2mut PB1 HTS -3 and CHT inh inactive.
For CC1CCC(NC(=O)CCn2ccc3cc(S(=O)(=O)N4CCCC4)ccc32)CC1 (configuration not stated) the results were MEKK2wt PB1 HTS 99, MEKK3 PB1 HTS 102, CHT allo act inactive, Mot1-301 SUMO 17, MEKK2mut PB1 HTS -3, CHT inh -6.3*, CHT block conf 39%* and HEK293 CHT ctr inactive.
Screening COc1ccccc1NS(=O)(=O)c1cc(C(=O)NCC(c2ccco2)N2CCCCC2)ccc1C (configuration not stated) returned CHT allo act inactive, Mot1-301 SUMO 7, CHT inh -12*, CHT block conf 11%* and HEK293 CHT ctr inactive.
For COc1ccc(-c2csc(N(CCCN(C)C)C(=O)c3ccc(C)cc3)n2)cc1 the results were MEKK2wt PB1 HTS 127, MEKK3 PB1 HTS 99, CHT allo act inactive, Mot1-301 SUMO -4, MEKK2mut PB1 HTS 10 and CHT inh inactive.
For Cc1ccc(S(=O)(=O)N(C)CC(=O)Oc2ccc(-c3nnco3)cc2)cc1 the results were CHT allo act inactive and CHT inh inactive.
Screening COC(=O)c1c(C)oc(C)c1S(=O)(=O)N1CCCCC1 returned MEKK2wt PB1 HTS 102, MEKK3 PB1 HTS 108, CHT allo act inactive, Mot1-301 SUMO 5, MEKK2mut PB1 HTS 6 and CHT inh inactive.
C=CCSc1nc2ccccc2n1Cc1nnc(-c2cccs2)o1 was read as MEKK2wt PB1 HTS 97, MEKK3 PB1 HTS 102, CHT allo act inactive, Mot1-301 SUMO -1, MEKK2mut PB1 HTS 2, CHT inh -6.2*, CHT block conf 59%* and HEK293 CHT ctr inactive.
`CC(Sc1ccc(Cl)cc1)C(=O)Nc1ccc2c(c1)OCO2` (configuration not stated) gave MEKK2wt PB1 HTS 96, MEKK3 PB1 HTS 108, CHT allo act inactive, Mot1-301 SUMO 220, MEKK2mut PB1 HTS 2 and CHT inh inactive.
Screening COc1ccc(-c2cn(Cc3ccc(C(N)=O)cc3)c(CCN)n2)cc1 returned CHT allo act inactive, Mot1-301 SUMO -4, CHT inh -8.1*, CHT block conf inactive and HEK293 CHT ctr inactive.
Screening COc1ccc(C2=C/C(=C/c3cccnc3)C(=O)O2)cc1OC returned MEKK2wt PB1 HTS 96, MEKK3 PB1 HTS 97, CHT allo act inactive, Mot1-301 SUMO -5, MEKK2mut PB1 HTS -2 and CHT inh inactive.
Screening COC(=O)CCC(=O)OC1(C)C(=O)C2=CN(Cc3ccc(OC)cc3)C(c3ccc(OC)cc3)=CC2=C(Br)C1=O (configuration not stated) returned MEKK3 PB1 HTS 59, CHT allo act inactive, Mot1-301 SUMO 9, MEKK2mut PB1 HTS 11 and CHT inh inactive.
